Source: PubChem BioAssay (several laboratories)
Mtb hypoxia inh: reduces hypoxia-regulated biosensor signal in M. tuberculosis; M. tuberculosis hypoxia-regulated fluorescent reporter, fluorescence; fluorescence inhibition, % (no concentration beside the values); hit rate 0.1% among 300,000; in the data active = fluorescence inhibition mostly above about 23%, no sharp cut-off; inactive = mostly below about 17%
BJeLR lethal: BJeLR cell viability loss; BJeLR (HRASV12) viability, CellTiter-Glo ATP luminescence, 48 h; inhibition, % (concentration not given with the values); hit rate 0.17% among 300,000; AID 1554; in the data active = inhibition above about 50%
RecA splice inh: Mtb RecA intein splicing inhibition; P9WHJ3; cell-free RecA intein splicing, fluorescence; inhibition, % (concentration not given with the values); hit rate 0.75% among 290,000; AID 2221; in the data active = inhibition above about 30%;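 note: 0% = vehicle wells and 100% = reference inhibitor control wells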
Target sequence (P9WHJ3 whole entry, looked up, canonical isoform): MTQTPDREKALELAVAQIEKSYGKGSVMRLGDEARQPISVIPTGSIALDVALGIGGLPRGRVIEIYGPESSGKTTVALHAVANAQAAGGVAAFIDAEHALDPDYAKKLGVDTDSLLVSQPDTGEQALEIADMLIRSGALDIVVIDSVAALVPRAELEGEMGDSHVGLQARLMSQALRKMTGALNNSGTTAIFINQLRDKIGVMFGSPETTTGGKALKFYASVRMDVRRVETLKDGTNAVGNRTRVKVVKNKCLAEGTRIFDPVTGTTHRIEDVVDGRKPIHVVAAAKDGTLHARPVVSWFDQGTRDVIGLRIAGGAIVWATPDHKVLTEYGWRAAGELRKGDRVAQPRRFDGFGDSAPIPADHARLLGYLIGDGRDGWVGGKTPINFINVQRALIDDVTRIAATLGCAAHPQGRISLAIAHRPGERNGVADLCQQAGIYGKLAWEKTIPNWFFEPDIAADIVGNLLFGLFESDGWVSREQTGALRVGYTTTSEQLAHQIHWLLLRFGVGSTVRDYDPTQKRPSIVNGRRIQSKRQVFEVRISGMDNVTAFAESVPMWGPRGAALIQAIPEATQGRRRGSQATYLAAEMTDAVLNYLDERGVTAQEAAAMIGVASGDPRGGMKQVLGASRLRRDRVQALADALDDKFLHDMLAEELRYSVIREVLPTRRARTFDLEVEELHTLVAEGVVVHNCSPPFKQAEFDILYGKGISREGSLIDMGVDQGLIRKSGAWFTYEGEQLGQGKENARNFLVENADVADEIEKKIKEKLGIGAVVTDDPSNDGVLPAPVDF
RN4220 kill: S. aureus RN4220 growth inhibition; OD600, 16 h; inhibition, % (no concentration beside the values); hit rate 0.33% among 330,000; in the data active = inhibition above about 85%;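 note: plate controls were untreated cells for no effect and reference antibiotic for full effect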
CCHF vOTU inh-1: blocks the CCHF virus ovarian tumor domain protease. CCHFV vOTU protease, Pep-AMC fluorescence. hit rate 0.55% among 370,000. inhibition, % at 11.5 µM; note: 0% = vehicle wells with enzyme and 100% = no enzyme wells
Sa ugtP lethal: kills S. aureus RN4220 lacking UgtP. S. aureus RN4220 ugtP deletion, OD600 growth, 16 h. growth inhibition, % (concentration not given with the values). hit rate 0.54% among 330,000. AID 1259309; in the data active = growth inhibition above about 68%;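 note: plate controls were untreated wells for no effect and antibiotic for full effect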
CCHF vOTU inh-2: confirmation of CCHF virus vOTU protease inhibitors. Recombinant CCHFV vOTU, Pep-AMC fluorescence. hit rate 17% among 1,900. AID 686976. shares compounds with CCHF vOTU inh-1. inhibition, % at 11.5 µM
Starred values were filed as active, the others as inactive; nt = not tested or not shown. The list is not random: actives were taken first. Their share in the collection is about 1.6%. Cut-off read from the data, not from the text of the source, unless noted: active = inhibition above about 30%; inactive = the rest.

SMILES | Mtb hypoxia inh | BJeLR lethal | RecA splice inh | RN4220 kill | CCHF vOTU inh-1 | Sa ugtP lethal | CCHF vOTU inh-2
O=C1Cc2ccccc2C(=O)N1OCc1ccc(Cl)cc1Cl | nt | 1 | 12 | nt | 36* | nt | -3
N#CC1=C(N)Oc2n[nH]c(-c3ccccc3)c2C12C(=O)Nc1ccccc12 (configuration not stated) | 11 | 3 | 29 | 24 | 8 | -2 | nt
N#CCC(Cc1ccccc1)N1CCC(NC(=O)OCc2ccccc2)CCC1=O (configuration not stated) | -7 | nt | nt | 3 | nt | 5 | nt
O=C(Cc1ccccc1)Nc1cc(Cl)ccc1Sc1ccccc1 | 6 | -10 | -1 | -2 | 30* | 7 | -13
Cc1cccc(OCC(=O)Nc2cccc(C(=O)Nc3ccccc3C(=O)O)c2)c1 | 8 | -3 | -1 | 15 | 11 | 10 | nt
C[C@H]1CNCCN1c1ccc(N2CC[C@@H](O)C2)c(C#N)c1 | nt | nt | nt | nt | 34* | nt | -20
Cc1nnc(N/N=C/c2ccccc2C(F)(F)F)n1N | nt | -23 | -1 | nt | 65* | nt | -8
COc1cc(C=NNC(=O)c2ccc(-c3ccccc3)cc2)cc(OC)c1OC(C)=O | 13 | nt | nt | 25 | nt | 2 | nt
C[C@H]1CCC(=O)N([C@H](COc2ccccc2)Cc2ccccc2)CC1 | nt | 11 | 12 | nt | 31* | nt | 6
O=c1c(OC2OC(CO)C(O)C(O)C2O)c(-c2ccc(O)cc2)oc2cc(O)cc(O)c12 (configuration not stated) | -1 | nt | nt | -1 | nt | -4 | nt
CSc1ccccc1NC(=O)CN(C)C(=O)COc1cccc2cccnc12 | 6 | nt | nt | 7 | 33* | 3 | -9
CC(C)CCN1C(Nc2ccccc2)=NCC1CC(C)C (configuration not stated) | 5 | nt | nt | 5 | nt | 2 | nt
O=C1C=C(O)c2cccc(O)c2C1=O | nt | nt | nt | nt | 94* | nt | 16
CC(C#Cc1c(C(C)Oc2ccccc2)nnn1Cc1ccccc1)Oc1ccccc1 (configuration not stated) | 18 | nt | nt | 5 | nt | 1 | nt
CCCCC1C2=C(CC(C)(C)CC2=O)OC2=C1C(=O)CC(C)(C)C2 | 2 | 3 | 6 | 13 | 30* | 3 | -2
COc1cccc(Nc2nc(C(N)C(C)C)cs2)n1 (configuration not stated) | nt | nt | nt | nt | 34* | nt | -6
O=S(=O)(N=C1C=CC(=NS(=O)(=O)c2ccccc2)c2ccccc21)c1ccccc1 | nt | nt | nt | nt | 72* | nt | 68*
Cc1cccc(NC2=C(NCCO)C(=O)c3ccccc3C2=O)c1 | 9 | -21 | 22 | 19 | 54* | 5 | 16
CCOC(=O)C1C2COc3cc(OC)ccc3C2N2C(=O)CN(Cc3ccc(OC)cc3)C(=O)[C@@]12C (some centres not stated) | -2 | nt | nt | 1 | nt | 3 | nt
O=C(Cc1ccc2c(c1)OCO2)NN=Cc1ccc([N+](=O)[O-])o1 | 8 | nt | nt | 49 | 32* | 82 | 0
CCc1ccc([C@H]2[C@@H]3C(=O)C[C@@H]4C(=O)N(C)C(=O)[C@@H]4[C@@H]3CN2S(=O)(=O)c2ccc(C)cc2)cc1 | nt | nt | nt | nt | 30* | nt | -7
Cc1ccc(S(=O)(=O)Nc2nc3c(s2)C(=O)CC(C)(C)C3)cc1 | -1 | nt | -1 | 2 | 30* | 0 | -11
COc1ccc(Cc2nc(-c3cccs3)no2)cc1OC | 5 | 5 | 3 | 7 | 31* | -3 | -11
COc1cc(C=CC(=O)O)cc(OC)c1O | 12 | nt | nt | 11 | nt | 18 | nt
CC(C)(O)C#Cc1ccc(CN2CCN(Cc3ccccc3)C(CCO)C2)s1 (configuration not stated) | 5 | -1 | -1 | 10 | -10 | 3 | nt
SMILES | Mtb hypoxia inh | BJeLR lethal | RecA splice inh | RN4220 kill | CCHF vOTU inh-1 | Sa ugtP lethal | CCHF vOTU inh-2
Cc1ccc([C@@H]2CC=C(C(=O)O)[C@H](c3ccc(Cl)cc3)N2S(=O)(=O)c2ccccc2C)cc1 | -4 | nt | nt | 16 | 33* | 6 | 0
Cc1cccc(C2C3C(=O)N(Cc4ccccc4)C(=O)C3[C@]3(C)C(=O)N(c4cccc(F)c4)C(=O)N23)c1 (some centres not stated) | 3 | nt | nt | 0 | nt | -1 | nt
CCOc1cc(C=NNC(N)=O)cc(Br)c1OCC(=O)Nc1cccc2ccccc12 | nt | nt | nt | 4 | nt | 4 | nt
CCCCCCN1C[C@H](n2cc(COC(=O)c3ccccc3)nn2)[C@@H](O)C[C@@H]1c1ccc(C)cc1 | nt | nt | nt | nt | 37* | nt | 8
O=[N+]([O-])c1ccc(-[n+]2c(-c3ccccc3)cc(-c3ccccc3)cc2-c2ccccc2)cc1 | -5 | -1 | 0 | -1 | 0 | -5 | nt
CC1(C)CC(=O)C=C(Nc2ccc(Br)cn2)C1 | 0 | -5 | 3 | 3 | 31* | -2 | -1
COc1ccccc1NC(=O)c1cc(-c2cc(OC)c(OC)c(OC)c2)nc2ccccc12 | 2 | 3 | -1 | -3 | -5 | -6 | nt
Cc1ccc(S(=O)(=O)N2[C@@H](c3ccccc3F)C(C(=O)O)=CC[C@H]2c2ccc(Cl)c(Cl)c2)cc1 | 6 | nt | nt | 5 | 16 | 77 | nt
CCOc1ccc(C(=O)NC(=S)Nc2ccc(N3CCCCC3)cc2)cc1[N+](=O)[O-] | 17 | -5 | 1 | 1 | 6 | 31 | nt
CC(C)(C)CN1C(N)=NCC1c1ccccc1 (configuration not stated) | 11 | nt | nt | 5 | nt | 7 | nt
Nc1nc(Nc2cccc3ccccc23)nc(C2CCCC2=O)n1 (configuration not stated) | nt | -5 | 1 | nt | 4 | nt | nt
CCCCCCSc1ccc(C2C3C(=O)N(CC)C(=O)C3[C@]3(C(=O)OC)CCCCN23)cc1 (some centres not stated) | 12 | nt | nt | -1 | nt | 2 | nt
CN1N=C(N)c2cn(C3OC(COP(=O)(O)O)C(O)C3O)c3ncnc1c23 (configuration not stated) | nt | nt | nt | nt | 32* | nt | 4
CC1CCN(C(=O)C=Cc2ccc(C(C)(C)C)cc2)CC1 | 8 | nt | nt | 4 | nt | -7 | nt
O=C1Nc2ccccc2/C1=N\N=C\c1ccc(O)c(O)c1 | nt | 19 | -6 | nt | 33* | nt | 5
CC(=O)NC1=C(NC2CCS(=O)(=O)C2)C(=O)c2ccccc2C1=O (configuration not stated) | 16 | 15 | 20 | 19 | 42* | 4 | 2
O=C(SCc1c(O)c2ccccc2oc1=O)c1ccccc1 | nt | nt | nt | nt | 5 | nt | nt
CCC(C)Sc1ccc(C2C3C(=O)N(C)C(=O)C3[C@]3(C(=O)OC)CCCCN23)cc1OC (some centres not stated) | 22 | nt | nt | 7 | nt | 9 | nt
CCOC(=O)C1(CCCc2ccccc2)CCN(C(=O)CSC)CC1 | 17 | -14 | 4 | 11 | 0 | 5 | nt
